Several values for one entry are separate records, joined by “and”; a condition that tells them apart may be missing. Equal values may be shown once. Results filed as inconclusive are left out. Entries that show only a call come without a potency. The source holds several records for some structures; these can differ, active in one and inactive in another. Activity calls are given as the source filed them. Calls come from the whole dose curve; as a rule, active = well fitted inhibition curve with a large enough effect in the repeat runs; inconclusive = weak or mixed curves; inactive = no such curve, though single readings can be large or run the other way.
target: Cytochrome P450 2C9 (Homo sapiens) (UniProt P11712); test: Cytochrome P450 Family 2 Subfamily C Member 9 (CYP2C9) small molecule antagonists: luciferase reporter qHTS assay (AID 1671198); conditions: P450-Glo CYP2C9 enzyme assay, luciferin luminescence; series mostly up to 115 µM; note: nearly all actives have a fitted effect of over 50% in size
Source text: U.S. Tox21 Program National Center for Advancing Translational Sciences [NCATS] U.S. Environmental Protection Agency [EPA] National Institutes of Environmental Health Sciences [NIEHS] National Toxicology Program [NTP] U.S. Food and Drug Administration [FDA] Tox21 Assay Overview: Cytochrome P450 (CYP) enzymes are membrane-bound hemeproteins that play a key role in metabolism of drugs and xenobiotics. Evaluation of the effect of chemicals on CYP isozymes is useful to minimize the adverse drug reactions and toxicities in drug development process. Tox21 chemicals were tested for their effect on CYP enzyme activities by using P450-Glo (TM) screening systems (Promega Corporation, Madison, WI). These systems provide a luminescent method containing proluciferin substrates and are converted to luciferin products by CYP isozymes. The luciferin products formed are detected with a luciferin detection reagent, and the amount of light produced is proportional to CYP activity. P450-Glo (TM) CYP2C9 screening system (Catalog. No. V9790) was used to detect the compounds that interfere in CYP2C9 activity.
Tox21 Assay Protocol Summary: Two ul of enzyme-substrate mix was dispensed into medium binding white/solid 1536-well plates (Greiner Bio-One North America Inc., Monroe, NC) using a BioRaptr Flying Reagent Dispenser (FRD, Beckman Coulter, Brea, CA). […] The assay plates were incubated at room temperature for 10 min. Then 2 ul of NADPH regeneration solution was added to each well of the assay plates using an FRD and incubated at 37C for 1 h. The reaction was stopped by adding 4 ul of detection reagent using an FRD and after 20 min incubation at room temperature the luminescence signal was measured using a ViewLux plate reader (Perkin Elmer, Shelton, CT). Data were expressed as relative luminescence units.
Potency is the fitted concentration of half-maximal effect.

Cytochrome P450 2C9 (Homo sapiens), sequence (P11712 whole entry, looked up): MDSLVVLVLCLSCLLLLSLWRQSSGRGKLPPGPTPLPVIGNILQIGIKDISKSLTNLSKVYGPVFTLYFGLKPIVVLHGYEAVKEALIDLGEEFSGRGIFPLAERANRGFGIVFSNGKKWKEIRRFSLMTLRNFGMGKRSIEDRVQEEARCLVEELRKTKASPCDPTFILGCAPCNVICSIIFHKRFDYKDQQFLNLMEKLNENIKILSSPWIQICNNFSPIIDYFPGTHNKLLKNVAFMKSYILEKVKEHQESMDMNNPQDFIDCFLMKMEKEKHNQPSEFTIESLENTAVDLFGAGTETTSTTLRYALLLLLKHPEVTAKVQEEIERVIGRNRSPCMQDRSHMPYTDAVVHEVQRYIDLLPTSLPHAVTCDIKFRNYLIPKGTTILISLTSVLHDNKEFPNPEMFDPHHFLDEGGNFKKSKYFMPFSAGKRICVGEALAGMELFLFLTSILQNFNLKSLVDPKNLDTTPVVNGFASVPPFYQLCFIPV

Question: With `O=C1CCCCCCCCCCC1` as the compound, how does the Potency read?
Answer: inactive

Question: How did the Potency turn out when `CCCCC(=O)O` was run?
Answer: inactive

Question: `CN=C(NC#N)NCCSCc1nc[nH]c1C` was tested. Which Potency did it give?
Answer: 19.8 µM (active) and 15.5 µM (active)

Question: With `COc1ccc2cc3[n+](cc2c1OC)CCc1cc2c(cc1-3)OCO2` as the compound, how does the Potency read?
Answer: inactive

Question: `CCCOCC(C)O` (stereo not given) was tested. Which Potency did it give?
Answer: inactive

Question: With `CCCOC(=O)NCCCN(C)C` as the compound, how does the Potency read?
Answer: 63.3 µM (active) and inactive

Question: With `O=C1OC(=O)c2c(Cl)c(Cl)c(Cl)c(Cl)c21` as the compound, how does the Potency read?
Answer: inactive

Question: For `Cc1cc(CC(=O)O)n(C)c1C(=O)c1ccc(Cl)cc1`, which Potency is on record?
Answer: inactive

Question: For `CC(=O)Nc1ccc(CC(=O)O)cc1`, which Potency is on record?
Answer: inactive

Question: How did the Potency turn out when `OCC(CO)(CO)CO` was run?
Answer: inactive

Question: How did the Potency turn out when `Cc1cccc(C)c1[N+](=O)[O-]` was run?
Answer: inactive

Question: How did the Potency turn out when `c1cnc2c(c1)ccc1cccnc12` was run?
Answer: 8.94 µM (active)

Question: Which Potency does the source give for `CN1Cc2c(N)cccc2C(c2ccccc2)C1` (stereo not given) here?
Answer: inactive

Question: With `CCCCCCCCCCCC(=O)N(C)CC(=O)O` as the compound, how does the activity change, negative = inhibition read?
Answer: -4.94% [at 10.5 µM] (inactive)

Question: And the Potency?
Answer: 38.7 µM (active)

Question: Which Potency does the source give for `CC(=O)CC(=O)N(C)C` here?
Answer: inactive

Question: With `CCc1cccc(O)c1` as the compound, how does the Potency read?
Answer: inactive

Question: Which Potency does the source give for `CCCCCC(C)=O` here?
Answer: inactive

Question: Which Potency does the source give for `O=C(NCC1CCCCN1)c1cc(OCC(F)(F)F)ccc1OCC(F)(F)F` (stereo not given) here?
Answer: inactive

Question: For `O=Cc1ccc(CO)o1`, which Potency is on record?
Answer: inactive

Question: For `CC1=CC(=O)CC(C)(C)C1`, which Potency is on record?
Answer: inactive

Question: How did the Potency turn out when `Cc1cc(C)cc(O)c1` was run?
Answer: inactive

Question: Which Potency does the source give for `CC(=O)OC(C)(C)C1CC=C(C)CC1` (stereo not given) here?
Answer: 39.9 µM (active)

Question: For `Cc1ccc(Cl)cc1`, which Potency is on record?
Answer: 63.3 µM (active)

Question: Which Potency does the source give for `COc1cc(NC(=O)CC(C)=O)c(OC)cc1Cl` here?
Answer: 40.1 µM (active) and 39.9 µM (active)

Question: How did the Potency turn out when `CC/C=C(\C(=O)N[C@@H]1C(=O)N2C(C(=O)OCOC(=O)C(C)(C)C)=C(COC(N)=O)CS[C@H]12)c1csc(N)n1` was run?
Answer: 12.3 µM (active) and 7.76 µM (active)

Question: Which Potency does the source give for `O=C1O[C@H]([C@H](O)CO)C(O)=C1O` here?
Answer: inactive

Question: `CC(C=O)Cc1ccc(C(C)(C)C)cc1` (stereo not given) was tested. Which Potency did it give?
Answer: 56.4 µM (active)

Question: Which Potency does the source give for `CCCN(CCC)C(=O)SCC` here?
Answer: inactive

Question: Which Potency does the source give for `CCCCCCC(=O)O` here?
Answer: inactive

Question: `CC(O)CNCC(C)O` (stereo not given) was tested. Which Potency did it give?
Answer: 35.8 µM (active) and inactive

Question: With `C[Si](C)(C)N[Si](C)(C)C` as the compound, how does the Potency read?
Answer: inactive

Question: Which Potency does the source give for `CCCCCCCC(=O)O` here?
Answer: inactive

Question: `CO[Si](CCCNCCN)(OC)OC` was tested. Which Potency did it give?
Answer: inactive

Question: For `Nc1cccc(C(F)(F)F)c1`, which Potency is on record?
Answer: inactive

Question: With `O=C(O)Cc1c[nH]c2ccccc12` as the compound, how does the Potency read?
Answer: 31.7 µM (active) and inactive

Question: With `CCc1cccc(CC)c1N` as the compound, how does the Potency read?
Answer: 71 µM (active)

Question: Which Potency does the source give for `CS(=O)(=O)c1ccc(Cl)cc1` here?
Answer: inactive

Question: With `NC(N)=S` as the compound, how does the Potency read?
Answer: inactive

Question: Which Potency does the source give for `Cc1ccc(C(C)C)cc1` here?
Answer: inactive

Reference: PubChem BioAssay (Tox21)
